Compounds with a hit are over-represented: about 3.4% of the library has one in this group of screens.
HGIII-sPLA2 inh: Blocks human group III sPLA2 activity; QFRET BODIPY PC-A2 liposome hydrolysis, fluorescence; Q9NZ20; inhibition, % at 12.2 µM; 370,000 compounds, 0.56% hits;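 active means inhibition above mean plus 3 SD of compounds lying within the high and low control bounds, cut at about 19% in these data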;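 further: 0% = median of test compound wells and 100% = no enzyme DMSO wells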
KLK7 zymogen act: proKLK7 (human) activation, primary screen. activation, % at 7 µM. AID 652039. P49862. purified proKLK7, EDANS-DABCYL substrate fluorescence; 100% is mature enzyme control, 0% vehicle. 370,000 compounds, 0.9% hits;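 active means activation above the mean of all tested compounds plus 3 SD, computed per campaign excluding outliers beyond control limits, cut at about 13% in these data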
PLCg1 inh: blocks human PLC-gamma1 enzyme activity | 370,000 compounds, 0.84% hits | purified PLC-gamma1, fluorogenic substrate, fluorescence | inhibition, % at 12.2 µM | P19174; in the data active means inhibition above about 9.5%
ADAM17 inh: inhibits human ADAM17 | P78536 | recombinant ADAM17, EDANS/DABCYL FRET peptide cleavage | inhibition, % at 6.95 µM | 370,000 compounds, 0.83% hits | AID 720648;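 active means inhibition above the mean of compounds lying between control limits plus 3 SD, set per campaign, cut at about 8.5% in these data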;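 further: 0% = DMSO-only wells as the low control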
Target sequence (P78536 215-824 limits assumed): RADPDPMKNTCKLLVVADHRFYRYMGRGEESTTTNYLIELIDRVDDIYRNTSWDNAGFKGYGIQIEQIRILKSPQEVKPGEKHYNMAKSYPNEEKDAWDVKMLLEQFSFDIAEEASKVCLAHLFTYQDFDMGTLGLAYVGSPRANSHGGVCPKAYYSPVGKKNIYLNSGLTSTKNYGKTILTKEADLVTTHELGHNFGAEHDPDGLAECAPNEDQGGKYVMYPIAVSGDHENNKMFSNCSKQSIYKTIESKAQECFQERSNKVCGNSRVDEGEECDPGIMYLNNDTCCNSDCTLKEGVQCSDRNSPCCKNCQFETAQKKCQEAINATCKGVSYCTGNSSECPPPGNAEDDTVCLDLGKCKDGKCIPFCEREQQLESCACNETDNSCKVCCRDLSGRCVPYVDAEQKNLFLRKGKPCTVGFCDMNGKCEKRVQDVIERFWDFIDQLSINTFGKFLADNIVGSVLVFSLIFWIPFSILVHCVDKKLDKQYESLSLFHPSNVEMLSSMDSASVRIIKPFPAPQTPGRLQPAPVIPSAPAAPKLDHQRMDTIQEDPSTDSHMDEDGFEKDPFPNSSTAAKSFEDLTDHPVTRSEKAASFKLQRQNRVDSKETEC
ADAM10 inh: inhibits human ADAM10; O14672; recombinant ADAM10, EDANS/DABCYL FRET peptide cleavage, 3 h; inhibition, % at 7 µM; 370,000 compounds, 0.62% hits; AID 720582;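 active means inhibition above a per-campaign cutoff equal to the mean of compounds falling between control-based bounds plus 3 SD, cut at about 20% in these data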;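 further: 0% = DMSO wells while the 100% control is not disclosed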
PLC-beta3 inh: PLC-beta3 (human) inhibition, primary screen; 370,000 compounds, 0.18% hits; inhibition, % at 12.2 µM; Purified PLC-beta3, fluorogenic substrate, fluorescence; in the data active means inhibition above about 11%;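 further: 0% = median of compound wells on plate and 100% = full blocker control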
KLK7 act conf: confirmation of human kallikrein-7 zymogen activators. shares compounds with KLK7 zymogen act. AID 686949. 3,200 compounds, 68% hits. activation, % at 7 µM. purified proKLK7, EDANS-DABCYL substrate fluorescence; scaled: vehicle 0, mature enzyme 100;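 active means activation, as change over the incubation, above the mean of all tested compounds plus 3 SD, cut at about 13% in these data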
EDANS interfere: optically interferes with EDANS-DABCYL signal, flagging KLK7 hits; shares compounds with KLK7 zymogen act; EDANS-DABCYL substrate fluorescence interference, no enzyme, 4 h; solvent 0%, active enzyme control 100%; activation, % at 7 µM; 3,200 compounds, 80% hits; AID 686952;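 active means activation above the all-compound mean plus 3 SD, ignoring values outside control-based bounds, cut at about 4.8% in these data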;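 further: value is the 4 h activation minus the activation read at time zero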
Active calls of the source: *; i = inactive; / = no result given.

SMILES	HGIII-sPLA2 inh	KLK7 zymogen act	PLCg1 inh	ADAM17 inh	ADAM10 inh	PLC-beta3 inh	KLK7 act conf	EDANS interfere
Cc1nc2nc(N)nc(OCc3ccccc3)c2nc1C	-0.7	59.4*	i	i	i	i	75.4*	80.2*
NC1=NS(=O)(=O)Nc2ccccc21	-0.7	/	-436.5	-382.8	i	i	/	/
CCC(NC(=O)c1ccc2c(c1)c(C)c(C)n2Cc1ccc(Cl)cc1)c1ccccc1 (stereo not given)	3.3	-2.5	-20.0	-6.5	-2.0	-11.6	/	/
O=C1c2cnc3ncnn3c2CC2c3ccccc3CCN12 (stereo not given)	-24.7	100.9*	-47.8	-196.7	i	-53.8	195.5*	178.9*
CCOC(=O)c1c(C)[nH]c(C)c1S(=O)(=O)NCCc1ccc(SC)cc1	-5.2	0.5	3.5	1.9	8.3	-3.3	/	/
Cc1cn(CCC(=O)Nc2ccc(N3CCOCC3)cc2)c2ccccc12	-24.2	0.3	-2.7	0.7	0.9	-6.3	/	/
CNc1cncc(-c2ccc(F)c(F)c2)n1	7.2	36.9*	i	i	i	i	15.5*	25.4*
COC(=O)c1ccc2c(c1)C(C)(C)C(/C=C/c1ccccc1O)=[N+]2C	-3.1	32.1*	-317.9	-39.5	-48.8	i	1.3	0.2
CC1=CC(c2ccccc2)n2nc(N3C(=O)c4ccccc4C3=O)nc2N1 (stereo not given)	-3.3	17.0*	i	-472.1	i	i	8.3	8.0*
COc1ccc(NC(=O)COC(=O)c2c(NC(C)=O)sc(C)c2C)cc1	4.2	25.9*	-0.8	-2.2	-12.0	-1.6	-0.8	-1.0
CC(=O)Oc1ccc2c(=O)c(N3C(=O)c4ccccc4C3=O)c(C)oc2c1	9.5	150.7*	-99.7	-78.9	-230.4	-112.7	166.4*	164.2*
O=S(=O)(CC1NCCc2ccccc21)NCc1ccccc1 (stereo not given)	-1.3	-0.2	-1.8	0.1	3.9	0.4	/	/
CNc1oc(/C=C/c2ccccc2)nc1C#N	7.4	80.4*	i	i	i	i	64.4*	67.6*
CCN(CC)CCCNc1cc(C(F)(F)F)c(C#N)c2nc3ccccc3n12	8.1	53.0*	i	-152.0	-368.8	i	-6.8	-11.0
COc1ccc2c(c1)N=C(c1[nH]c3ccccc3c1CCN1C(=O)c3ccccc3C1=O)[C@]2(O)CCN1C(=O)c2ccccc2C1=O	-2.2	/	-53.5	-2.2	-5.1	-78.9	/	/
COc1cc2c(c(OC)c1)[C@H](/C=C/c1ccccc1)[C@@H]([C@H](O)CO)OC2	-2.6	0.3	-1.0	-0.5	-2.7	-1.0	/	/
COc1cccc(C(=O)N2CCC(Oc3cccnc3)CC2)c1	-1.4	-0.1	1.4	-2.6	-3.2	2.2	/	/
Cc1ccccc1-c1c(C)oc2cc(O)ccc2c1=O	-4.3	57.6*	i	i	i	i	71.4*	74.5*
Cc1ccc(OCc2nnc(SCC(=O)Nc3cccc4ccccc34)n2-c2ccccc2)cc1	-29.2	-0.3	0.8	4.4	12.0	0.5	/	/
CCCN1C(=O)c2ccccc2NC1c1ccc(Cl)cc1 (stereo not given)	0.8	15.6*	-313.2	-332.6	i	-385.1	6.2	7.0*
Cc1cccc(N2C(=O)C3C4C=CC(C5CC45)C3C2=O)n1 (stereo not given)	-1.1	0.2	1.6	-2.4	3.2	-2.7	/	/
CCC(C(=O)NCc1ccco1)N(C(=O)CNS(=O)(=O)c1ccccc1)C1CCCCC1 (stereo not given)	-6.2	-0.1	-1.3	-0.7	-7.2	-0.9	/	/
Cc1oc2c(C)c(O)ccc2c(=O)c1N1C(=O)c2ccccc2C1=O	-6.5	68.8*	-50.9	-28.2	-102.7	-61.1	99.3*	103.4*
O=C1CC(O)(C(F)(F)F)Oc2c1ccc1ccccc21 (stereo not given)	-11.3	53.5*	-285.5	-127.2	-342.6	-300.1	4.5	5.3*
CC(C)N1CC=C2C(C#N)=C(N)C(C#N)(C#N)C(c3ccccc3)C2C1 (stereo not given)	-21.9	16.0*	-376.8	-179.3	i	-438.1	29.1*	27.9*
SMILES	HGIII-sPLA2 inh	KLK7 zymogen act	PLCg1 inh	ADAM17 inh	ADAM10 inh	PLC-beta3 inh	KLK7 act conf	EDANS interfere
O=C(Cc1ccc(Cl)cc1)NNC(=S)NC(=O)c1cccs1	15.2	0.6	1.1	-1.6	4.7	-3.1	/	/
O=C(CSc1nnc(-c2cccnc2)n1-c1ccccc1)c1ccccc1Cl	-27.9	0.7	-1.4	-1.2	-0.7	-6.8	/	/
FC(F)(F)c1ccc2c(c1)NCC1CCCN21 (stereo not given)	8.6	68.5*	-76.5	-92.3	-282.8	-101.7	46.4*	47.4*
Cc1cccc(Cn2cc(CN3CC(N(C)CCCOC(=O)c4cc5ccccc5o4)CS3(=O)=O)nn2)c1 (stereo not given)	-14.9	0.6	0.4	2.1	8.2	1.5	/	/
CC1(c2ccccn2)Nc2ccccc2-c2nc3ccccc3n21 (stereo not given)	2.7	56.4*	i	i	i	i	9.9	3.0
COC(=O)c1ccc(C(=O)OC)c(NC(=O)Oc2ccccc2)c1	2.3	38.3*	i	i	i	i	74.9*	75.0*
O=C(COCc1ccccc1)NC1CCCCN(Cc2ccc(Cl)cc2)C1=O (stereo not given)	-7.0	0.1	1.6	-0.6	-3.6	-2.4	/	/
N#Cc1nc(-c2cccs2)oc1N1CCOCC1	6.4	14.7*	i	i	i	i	39.6*	48.8*
Cc1onc(-c2c(F)cccc2Cl)c1-c1ncc(-c2ccc(Cl)cc2)o1	7.1	-0.4	3.2	-3.9	3.7	2.9	/	/
Nc1nc(N)c2nc(-c3ccccc3)c(N)nc2n1	2.2	59.8*	i	i	i	i	67.0*	73.7*
COc1ccc(-c2cc(=O)c3ccc(O)cc3o2)cc1OC	-2.4	120.6*	i	i	i	i	41.7*	45.9*
